Laboratory results as given in PubChem BioAssay AID1159580 (chemical genetic matrix, 2015).
Where “and” joins values, the source holds several entries; their conditions need not be identical. Identical values can stand only once. Hit rate of the full screen: of about 5,500 compounds, about 2,000 (36%) were called active. Another 18% or so got no clear call; they are omitted. Cut-off read from the data, not from the text of the source: active = normalized growth mostly below about 0.91 (no sharp cut-off); inconclusive = no clear call, values can overlap the other calls; inactive = mostly above about 0.92. The list shows a part of the results.

Test: chemical genetic growth profiling, strain panel (AID 1159580);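 note: tested at 20 µM; growth read once vehicle control cultures reached saturation at 30 °C; 1 = growth at the plate median or of vehicle wells; lower values mean less growth of the strain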
Settings: S. cerevisiae deletion strains, growth OD

Measured: normalized growth

COc1c(O)cc2c(-c3ccccc3)cc(=O)oc2c1OC
inactive: locus YAL021C, strain ccr4, hits give low values 0.994 | locus YAL026C, strain drs2, hits give low values 1.01 | locus YAL030W, strain snc1, hits give low values 0.992 | locus YBL061C, strain skt5, hits give low values 1.01 | locus YBR009C, strain hhf1, hits give low values 0.994 | locus YBR021W, strain FUR4, hits give low values 0.982 | locus YBR023C, strain chs3, hits give low values 0.994 | locus YBR171W, strain sec66, hits give low values 1.01 | locus YBR229C, strain ROT2, hits give low values 0.995 | locus YBR231C, strain swc5, hits give low values 1 | locus YBR279W, strain paf1, hits give low values 0.995 | locus YCL011C, strain gbp2, hits give low values 0.995 | locus YCL016C, strain dcc1, hits give low values 0.993 | locus YCL029C, strain bik1, hits give low values 0.964 | locus YCL061C, strain MRC1, hits give low values 0.994 | locus YCL069W, strain vba3, hits give low values 1.01 | locus YCR088W, strain abp1, hits give low values 0.995 | locus YDL005C, strain med2, hits give low values 0.99 | locus YDL035C, strain GPR1, hits give low values 1.05 | locus YDL040C, strain nat1, hits give low values 0.997 | locus YDL074C, strain BRE1, hits give low values 1.01 | locus YDL101C, strain DUN1, hits give low values 0.99 | locus YDL134C, strain PPH21, hits give low values 1.03 | locus YDL185W, strain tfp1, hits give low values 0.95 | locus YDL192W, strain arf1, hits give low values 0.988 | locus YDR001C, strain nth1, hits give low values 0.987 | locus YDR069C, strain doa4, hits give low values 1.02 | locus YDR101C, strain arx1, hits give low values 1.01 | locus YDR137W, strain rgp1, hits give low values 0.889 | locus YDR159W, strain sac3, hits give low values 0.999 | locus YDR162C, strain NBP2, hits give low values 1.01 | locus YDR195W, strain ref2 0.989 | locus YDR297W, strain sur2, hits give low values 1.02 | locus YDR318W, strain mcm21, hits give low values 0.973 | locus YDR334W, strain swr1, hits give low values 1 | locus YDR335W, strain msn5, hits give low values 0.995 | locus YDR388W, hits give low values 0.984 | locus YDR392W, strain spt3, hits give low values 0.848 | locus YDR502C, strain sam2, hits give low values 0.955 | locus YEL003W, strain gim4, hits give low values 1.02 | locus YEL037C, strain rad23, hits give low values 1 | locus YEL061C, strain CIN8 (second series), hits give low values 0.995 | locus YER015W, strain faa2, hits give low values 0.997 | locus YER016W, strain bim1, hits give low values 1 | locus YER110C, hits give low values 0.968 | locus YER111C, strain swi4, hits give low values 0.997 | locus YER155C, strain BEM2 (second series), hits give low values 1.02 | locus YER155C, strain BEM2, hits give low values 0.989 | locus YER167W, strain BCK2, hits give low values 0.988 | locus YFR010W, strain ubp6, hits give low values 1.02 | locus YGL078C, strain dbp3, hits give low values 1 | locus YGL086W, strain mad1, hits give low values 0.996 | locus YGL167C, strain pmr1, hits give low values 0.971 | locus YGL173C, strain kem1, hits give low values 1.01 | locus YGL227W, strain vid30, hits give low values 0.996 | locus YGL240W, strain doc1, hits give low values 1.02 | locus YGL248W, strain PDE1, hits give low values 1.02 | locus YGL253W, strain hxk2, hits give low values 1.02 | locus YGR135W, strain pre9, hits give low values 0.954 | locus YGR252W, strain gcn5, hits give low values 1.06 | locus YHR013C, strain ard1, hits give low values 0.978 | locus YHR027C, strain rpn1, hits give low values 0.987 | locus YHR030C, strain SLT2, hits give low values 0.993 and 1.06 | locus YHR079C, strain IRE1 (second series), hits give low values 0.959 | locus YHR079C, strain IRE1, hits give low values 1.05 | locus YHR094C, strain hxt1, hits give low values 0.983 | locus YHR129C, strain ARP1, hits give low values 1.01 | locus YHR142W, strain chs7, hits give low values 0.965 | locus YHR200W, strain rpn10, hits give low values 0.986 | locus YIL066C, strain RNR3, hits give low values 1 | locus YIL073C, strain SPO22, hits give low values 0.905 | locus YIL125W, strain kgd1, hits give low values 0.992 | locus YIR030C, strain dcg1, hits give low values 0.957 | locus YJL092W, strain hpr5, hits give low values 0.991 | locus YJL095W, strain BCK1 (second series), hits give low values 0.999 | locus YJL095W, strain BCK1, hits give low values 1.11 and 1.04 | locus YJL115W, strain asf1, hits give low values 0.995 | locus YJL129C, strain trk1, hits give low values 0.948 | locus YJL134W, strain LCB3, hits give low values 0.993 | locus YJL154C, strain vps35, hits give low values 0.985 | locus YJL164C, strain tpk1, hits give low values 0.974 | locus YJL166W, strain qcr8, hits give low values 0.999 | locus YJL168C, strain set2, hits give low values 0.965 | locus YJL187C, strain SWE1 (second series), hits give low values 1 | locus YJL187C, strain SWE1, hits give low values 0.989 | locus YJR043C, strain POL32, hits give low values 1.04 | locus YJR066W, strain TOR1, hits give low values 0.984 | locus YKL009W, strain mrt4, hits give low values 0.996 | locus YKL068W, hits give low values 0.985 | locus YKL085W, strain MDH1 (second series), hits give low values 0.973 | locus YKL085W, strain MDH1, hits give low values 0.973 | locus YKL160W, strain elf1, hits give low values 0.983 | locus YKL190W, strain CNB1, hits give low values 0.99 | locus YKR001C, strain vps1, hits give low values 0.946 | locus YKR026C, strain gcn3, hits give low values 1 | locus YKR091W, strain srl3, hits give low values 0.995 | locus YLL001W, strain dnm1, hits give low values 0.962 | locus YLL026W, hits give low values 1 | locus YLL041C, strain sdh2, hits give low values 0.998 | locus YLR027C, strain aat2, hits give low values 1 | locus YLR039C, strain RIC1, hits give low values 0.979 | locus YLR058C, strain SHM2, hits give low values 1.01 | locus YLR102C, strain apc9, hits give low values 0.983 | locus YLR113W, strain HOG1, hits give low values 1.03 | locus YLR221C, strain rsa3, hits give low values 1.04 | locus YLR258W, strain gsy2, hits give low values 1.01 | locus YLR262C, strain YPT6 (second series), hits give low values 0.878 | locus YLR268W, strain sec22, hits give low values 0.975 | locus YLR320W, strain mms22, hits give low values 1.02 | locus YLR330W, strain CHS5, hits give low values 0.985 | locus YLR342W, strain FKS1, hits give low values 1 | locus YLR357W, strain rsc2, hits give low values 0.95 | locus YLR370C, strain arc18, hits give low values 0.99 | locus YLR371W, strain rom2, hits give low values 0.97 | locus YLR384C, strain iki3, hits give low values 0.988 | locus YLR418C, strain cdc73, hits give low values 0.948 | locus YML016C, strain PPZ1, hits give low values 1 | locus YML032C, strain rad52, hits give low values 0.995 | locus YML120C, strain ndi1, hits give low values 0.966 | locus YML124C, strain tub3, hits give low values 0.971 | locus YMR058W, strain fet3, hits give low values 1.01 | locus YMR078C, strain ctf18, hits give low values 0.961 | locus YMR125W, strain sto1, hits give low values 0.973 | locus YMR129W, hits give low values 0.995 | locus YMR205C, strain PFK2, hits give low values 0.936 | locus YMR223W, strain ubp8, hits give low values 0.978 | locus YMR231W, strain pep5, hits give low values 0.995 | locus YMR263W, strain SAP30, hits give low values 0.989 | locus YNL067W, strain RPL9B, hits give low values 1.01 | locus YNL071W, strain lat1, hits give low values 0.993 | locus YNL128W, strain TEP1, hits give low values 1 | locus YNL153C, strain GIM3, hits give low values 1 | locus YNL183C, strain NPR1, hits give low values 0.994 | locus YNL209W, strain ssb2, hits give low values 0.991 | locus YNL233W, strain BNI4, hits give low values 1.01 | locus YNL248C, strain rpa49, hits give low values 1.03 | locus YNL250W, strain rad50, hits give low values 0.915 | locus YNL271C, strain bni1, hits give low values 0.973 | locus YNL298W, strain CLA4, hits give low values 1.01 | locus YNL307C, strain MCK1, hits give low values 0.95 | locus YNL322C, strain KRE1 (second series), hits give low values 0.982 | locus YNR049C, strain mso1, hits give low values 1.01 | locus YNR052C, strain pop2, hits give low values 0.99 | locus YOL012C, strain htz1 1.04 | locus YOL147C, strain pex11, hits give low values 0.968 | locus YOR001W, strain rrp6, hits give low values 1.02 | locus YOR061W, strain CKA2, hits give low values 1 | locus YOR069W, strain VPS5, hits give low values 0.994 | locus YOR070C, strain gyp1, hits give low values 0.999 | locus YOR080W, strain dia2, hits give low values 1.02 | locus YOR083W, strain WHI5, hits give low values 0.984 | locus YOR106W, strain vam3, hits give low values 0.967 | locus YOR136W, strain idh2, hits give low values 0.977 | locus YOR144C, strain elg1, hits give low values 0.989 | locus YOR184W, strain ser1, hits give low values 1.03 | locus YOR231W, strain MKK1, hits give low values 1.06 | locus YOR265W, strain rbl2, hits give low values 0.987 | locus YOR270C, strain vph1, hits give low values 1.01 | locus YOR290C, strain snf2, hits give low values 0.967 | locus YOR316C, strain cot1, hits give low values 0.962 | locus YPL051W, strain arl3, hits give low values 1.02 | locus YPL055C, strain LGE1, hits give low values 1.06 | locus YPL078C, strain atp4, hits give low values 0.969 | locus YPL106C, strain sse1, hits give low values 0.983 | locus YPL240C, strain hsp82, hits give low values 1 | locus YPL256C, strain CLN2, hits give low values 1.02 | locus YPR119W, strain clb2, hits give low values 0.947 | locus YPR141C, strain kar3, hits give low values 0.968 | locus YPR163C, strain tif3, hits give low values 0.98 | locus YPR167C, strain met16, hits give low values 0.968 | strain wtn01, hits give low values 0.991
active: locus YMR307W, strain GAS1, hits give low values 1.67 [resistant]
